In PubChem BioAssay:
Active and inactive are the calls of the source.

Assay: CREB reporter modulators without forskolin, primary screen, cell-based, PC12, CRE-LacZ reporter, unstimulated (AID 1145)
Conditions: no forskolin, luminescence, 4.5 h, higher = more signal, called active from +8 up or from −8 down

z-score, active:
C=C(COC)/C(=C/C[C@@H](OC(C)=O)c1ccccc1OCCO)c1cnc2ccccc2c1 8.98

z-score, inactive:
CCOC(=O)C[C@H]1[C@H](OC(=O)Cc2ccc3c(c2)OCO3)[C@@H](NC(=O)c2ccc3ccccc3n2)c2cc(OCCCO)ccc2N1C(=O)Cc1ccc(OC)cc1 3.29
O=C(NC1CC1)[C@@H]1c2ccccc2C(=O)N(Cc2cc(C(F)(F)F)cc(C(F)(F)F)c2)[C@H]1c1ccc(CO)cc1 1.14
C=C(/C(=C/C[C@@H](OC(C)=O)c1cccc(OCCO)c1)c1cnc2ccccc2c1)C(C)C 0.769
O=C1C2C=CC(C(O)c3cccs3)N(Nc3ccc([N+](=O)[O-])cc3)C2C(=O)N1c1ccccc1 (configuration not stated) -0.685
C[N+](C)(C)CCCC[C@@H]1NC(=O)[C@H]2C[C@@H](C(=O)NCCCCCNC(=O)CS)[C@@H](c3cccc(OCCO)c3)N2C1=O 0.13
COCCOC(=O)N1C(=O)[C@@]2(c3cc(C#CCC(C(=O)OC)C(=O)OC)ccc31)[C@H](c1ccc(O)cc1)N1[C@H](c3ccccc3)[C@H](c3ccccc3)OC(=O)[C@H]1[C@@H]2C(=O)Nc1nc2ccccc2s1 -0.195
COC(=O)[C@@]1(Cc2ccc(OC)cc2)[C@H]2c3cc(C(=O)N4CCCC4)n(Cc4c(CO)[nH]cc(C)c4=O)c3C[C@H]2CN1C(=O)c1ccccc1 0.37
O=C1C[C@]2(c3ccc([N+](=O)[O-])cc3)C(=O)N(C3CC3)c3cc(CO)ccc3[C@H]2N1C1CCCCC1 0.802
COCCOC(=O)N1C(=O)[C@@]2(c3cc(C#CC4(O)CCCCCC4)ccc31)[C@H](c1ccc(O)cc1)N1[C@H](c3ccccc3)[C@H](c3ccccc3)OC(=O)[C@H]1[C@@H]2C(=O)N1CCCCCCC1 0.484
C=CCOC(=O)[C@@H]1[C@H]2C(=O)O[C@H](c3ccccc3)[C@H](c3ccccc3)N2[C@H](c2ccc(OCCOC(=O)[C@H]3C[C@H]4C(=O)N[C@@H](CCCCN(C)C)C(=O)N4[C@H]3c3ccc(O)cc3)cc2)[C@@]12C(=O)Nc1ccc(I)cc12 -0.118
COC(=O)C[C@H]1O[C@@]2(C[C@@H]1[Si](C)(C)C)C(=O)N(C)c1ccccc12 2.3
C=CCC(OC(C)=O)[C@@H]1[C@@H](N(Cc2cc3ccccc3o2)C(=O)c2cccc3ccccc23)c2cc(OCCCO)ccc2N1C(=O)c1ccc2ccccc2n1 (some centres not stated) 2.6
COC(=O)[C@@]1(Cc2ccc(OC)cc2)[C@H]2c3cc(C(=O)N4CCCC4)n(CCn4cc([N+](=O)[O-])nc4C)c3C[C@H]2CN1C(=O)c1ccccc1 0.779
CCCCCC1=C2CNC(CC(C)C)(C(=O)OC)C=C2C(C)C1=O (configuration not stated) 0.0041
O=C1C=C(c2ccccc2)C(=O)C2=C1CC([C@H]1Oc3ccccc3S(=O)(=O)N3CCC[C@@H]13)=CC2 4.67
COCCOC(=O)N1C(=O)[C@@]2(c3cc(C#CCC(C(=O)OC)C(=O)OC)ccc31)[C@H](C(=O)Nc1nc3ccccc3s1)[C@H]1C(=O)O[C@H](c3ccccc3)[C@H](c3ccccc3)N1[C@@H]2c1ccc(O)cc1 -1.14
C=CCC(OC(C)=O)[C@@H]1[C@@H](N(Cc2ccc(-c3cccc(C(F)(F)F)c3)o2)C(=O)c2ccc(-c3ccccc3)cc2)c2cc(OCCCO)ccc2N1C(=O)c1ccc2ccccc2c1 (some centres not stated) -0.477
Cc1ccc(S[C@]2(C(=O)NCCCN(C)C)CC(=O)N(Cc3ccccc3C(F)(F)F)[C@@H]2c2ccc(CO)cc2I)cc1 -0.464
CN(C)CCCC[C@@H]1NC(=O)[C@H]2C[C@@H](C(=O)O)[C@@H](c3ccc(O)cc3)N2C1=O 0.419
COCCOC(=O)N1C(=O)[C@@]2(c3cc(C#CCCO)ccc31)[C@H](c1ccc(OCCO)cc1)N1[C@H](c3ccccc3)[C@H](c3ccccc3)OC(=O)[C@H]1[C@@H]2C(=O)N1CCCCCCC1 -0.459
CCN(CC)c1ccc(N2CC=CC34O[C@@H]5C=CCCOC(=O)C5[C@H]3C(=O)N(C(C)CO)[C@@H]4C2=O)cc1 (some centres not stated) 1.01
CC(C)=CCCC(C)=CC(O)C1C=CC2C(=O)NC(=O)C2N1Nc1ccc(Cl)cc1Cl (configuration not stated) 0.822
COC(=O)[C@@]1(Cc2ccc(F)cc2)[C@H]2c3cc(C(=O)N(C)C)n(CCc4ccc(O)c(O)c4)c3C[C@H]2CN1C(=O)c1ccccc1 0.387
N#Cc1ccc(-c2cccc(=O)o2)cc1 -0.163
COC(=O)[C@@]1(Cc2ccccc2)[C@H]2c3cc(C(=O)N(C)C)n(CCO)c3C[C@H]2CN1C(=O)c1ccccc1 0.583
C=CCOC(=O)[C@H]1[C@@H]2C(=O)O[C@@H](c3ccccc3)[C@@H](c3ccccc3)N2[C@@H](c2ccc(OCCOC(=O)[C@@H]3C[C@@H]4C(=O)N[C@@H](CCCC[N+](C)(C)C)C(=O)N4[C@@H]3c3ccc(O)cc3)cc2)[C@]12C(=O)Nc1ccc(I)cc12 0.553
